Measured values: PubChem BioAssay (Tox21)
Inconclusive results are not listed. The source made the active and inactive calls. Unless noted, calls come from the whole dose curve; as a rule, active = well fitted curve in the direction sought with a large enough effect in the repeat runs; inconclusive = weak or mixed curves; inactive = no such curve, though single readings can be large; an effect the other way counts as inactive or inconclusive.

How the values were obtained:
[1] = qHTS assay to identify small molecule antagonists of the androgen receptor (AR) signaling pathway using the MDA cell line in the presence of 0.5 nM R1881 - cell viability counter screen (AID 1259242); note: nearly all actives have a fitted effect of over 45% in size
How it was run: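 Steps: plate MDA-kb2 cells, rest 5 hr at 37C without CO2; pin in compounds in DMSO; add R1881 to 0.5 nM final; incubate 16 hr; add CellTiter-Fluor, 30 min; read fluorescence.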

[2] = molecular target: Estrogen receptor (Homo sapiens) (UniProt P03372); experiment: qHTS assay to identify small molecule antagonists of the estrogen receptor alpha (ER-alpha) signaling pathway using the BG1 cell line in the presence of 0.1 nM 17-beta-estradiol (AID 1259244); note: nearly all actives have a fitted effect of over 50% in size
How it was run: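 Antagonist mode: compounds in DMSO are pinned onto VM7Luc4E2 reporter cells, 0.1 nM final 17beta-estradiol is added, and after 22 h at 37C luciferase luminescence is measured with ONE-Glo.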

[3] = qHTS assay to identify small molecule HDAC inhibitors (AID 1259364);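 note: wild-type HCT-116 cells with endogenous class I/II HDAC activity; top concentration of the series differs between compounds; nearly all actives have a fitted effect of over 45% in size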
How it was run: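 Cells (HCT-116, wild type) are seeded at 1,500 per well, incubated overnight, treated with compound in DMSO for 2 hr, then developed with HDAC-Glo I/II reagent for 30 min at room temperature.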

[4] = qHTS assay to identify small molecule HDAC inhibitors - cell viability counter screen (AID 1259365); note: series mostly up to about 92 µM; nearly all actives have a fitted effect of over 50% in size
How it was run: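 Wild-type HCT-116 cells were seeded at 1,500 per well, incubated overnight at 37 C, then exposed to compounds in DMSO for 2hr. Viability was read by CellTiter-Glo luminescence after 30min at room temperature.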

[5] = qHTS assay to identify small molecule agonists of the sonic hedgehog signaling (Shh) pathway - cell viability counter screen (AID 1259366); note: nearly all actives have a fitted effect of over 50% in size
How it was run: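 NIH/3T3-derived 3T3 Gli1-Luc cells (stable Gli1-responsive firefly luciferase reporter) were seeded, rested 4 hr at 37 C/5% CO2, then exposed to compounds in DMSO for 24 hr; viability was read by CellTiter-Fluor fluorescence in the same wells.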

[6] = qHTS assay to identify small molecule antagonists of the sonic hedgehog signaling (Shh) pathway - cell viability counter screen (AID 1259367); note: nearly all actives have a fitted effect of over 55% in size
How it was run: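 Conditioned medium drove Shh signaling in 3T3 Gli1-Luc cells exposed to compounds at 37C and 5% CO2. Viability was determined from CellTiter-Fluor fluorescence, with reagent incubated 1 hr after 23 hr of treatment.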

[7] = qHTS assay to identify small molecule agonists of the sonic hedgehog signaling (Shh) pathway (AID 1259368; calls by dose curve; note: series mostly up to about 92 µM; nearly all actives have a fitted effect of over 15% in size)
How it was run: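 Cells of a mouse NIH/3T3 clone stably expressing luciferase under the Gli1 transcriptional response element are exposed to test chemicals for 24 hr at 37 C. Pathway activation is detected as a rise in luminescence.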

[8] = qHTS assay to identify small molecule antagonists of the sonic hedgehog signaling (Shh) pathway (AID 1259369; calls by dose curve; note: nearly all actives have a fitted effect of over 45% in size)
How it was run: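 Cells are plated and held 4hr at 37 C, compounds (DMSO) are pinned in, conditioned medium is added to stimulate the pathway, and after 24hr luciferase reagent is added for 30min before luminescence is read.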

[9] = qHTS assay to identify small molecule phospholipidosis (PLD) inducers (AID 1259344; active = well fitted curve in the direction sought with a large enough effect; an effect the other way counts as inactive or inconclusive)
How it was run: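 After 4 h attachment on collagen I, HepG2 cells were dosed with compound alongside LipidTOX Red, kept 24 h at 37 C, fixed, and imaged for lamellar phospholipid pits.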

Measured: Potency

Estrogen receptor (Homo sapiens), sequence (P03372 whole entry, looked up): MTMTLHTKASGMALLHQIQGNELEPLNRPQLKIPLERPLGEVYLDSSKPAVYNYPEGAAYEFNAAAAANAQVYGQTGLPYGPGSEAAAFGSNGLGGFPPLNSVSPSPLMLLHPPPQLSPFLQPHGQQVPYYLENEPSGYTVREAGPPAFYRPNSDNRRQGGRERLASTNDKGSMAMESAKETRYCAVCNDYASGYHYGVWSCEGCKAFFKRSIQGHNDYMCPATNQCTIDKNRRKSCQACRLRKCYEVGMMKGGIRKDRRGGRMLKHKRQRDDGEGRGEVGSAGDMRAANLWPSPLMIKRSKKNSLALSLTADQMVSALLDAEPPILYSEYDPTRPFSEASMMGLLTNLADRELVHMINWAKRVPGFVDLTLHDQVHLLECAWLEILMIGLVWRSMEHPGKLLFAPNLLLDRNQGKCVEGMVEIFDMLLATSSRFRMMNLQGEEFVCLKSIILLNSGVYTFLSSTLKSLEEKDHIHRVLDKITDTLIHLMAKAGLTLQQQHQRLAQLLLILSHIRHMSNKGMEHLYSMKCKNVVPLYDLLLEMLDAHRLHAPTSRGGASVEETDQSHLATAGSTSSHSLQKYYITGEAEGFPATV

N#CN=C(N)N
not listed: [8] | [9]
inactive: all other assays above

CN(C)CCC#N
not listed: [5] | [8] | [9]
inactive: all other assays above

OCC(O)CCl (stereo unspecified)
not listed: [9]
inactive: all other assays above

COS(=O)(=O)OC
not listed: [5] | [9]
inactive: all other assays above

CCCCC(CC)C(=O)Cl (stereo unspecified)
not listed: [5] | [9]
inactive: all other assays above

OCc1ccco1
not listed: [5] | [8] | [9]
inactive: all other assays above

O=C(O)C(Br)Br
not listed: [9]
inactive: all other assays above

Nc1nc(N)nc(NC2CC2)n1
not listed: [2] | [8]
inactive: all other assays above

COc1nc(NC(C)C)nc(NC(C)C)n1
not listed: [5] | [8] | [9]
inactive: all other assays above

CCNc1nc(Cl)nc(NC(C)C)n1
not listed: [5] | [8] | [9]
inactive: all other assays above

[N-]=[N+]=CC(=O)OC[C@H](N)C(=O)O
not listed: [2] | [8]
inactive: all other assays above

O=P1(NCCCl)OCCCN1CCCl (stereo unspecified)
not listed: [2] | [8]
inactive: all other assays above

CNC(=O)O/N=C/C(C)(C)S(C)=O (stereo unspecified)
not listed: [5] | [8] | [9]
inactive: all other assays above

CNC(=O)O/N=C/C(C)(C)SC
not listed: [5] | [8] | [9]
inactive: all other assays above

N#Cc1ccccn1
not listed: [9]
inactive: all other assays above

Cc1ccc(O)c(C)c1
not listed: [5] | [9]
inactive: all other assays above

O=[N+]([O-])c1ccc(Cl)c(Cl)c1
not listed: [5] | [8] | [9]
inactive: all other assays above

Cc1cccc(C)c1N
not listed: [5] | [8] | [9]
inactive: all other assays above

Cc1cccc(N)c1
not listed: [9]
inactive: all other assays above

OCCCCO
not listed: [2] | [5] | [9]
inactive: all other assays above

Clc1cnc(Oc2ccc(Oc3ncc(Cl)cc3Cl)cc2)c(Cl)c1
not listed: [2] | [8] | [9]
inactive: all other assays above

Cc1ccc(N)cc1
not listed: [2] | [9]
inactive: all other assays above

CCOP(=S)(OCC)Oc1ccc([N+](=O)[O-])cc1
not listed: [2] | [8] | [9]
inactive: all other assays above

CC(=O)/C=C/c1ccccc1
not listed: [2] | [9]
inactive: all other assays above
